Assay in all cases: DAPPL (digital affinity profiling via proximity ligation, sequencing); 10 mM Tris-HCl pH 7.5, 50 mM NaCl, 1 mM DTT, 4% glycerol, room temperature, 30 min; GST-TFs on glutathione beads, 16-mer random dsDNA library, 0.1% formaldehyde crosslink after washing; high values mean tight binding
Experiment [1] deals with T1, FLI1 (Homo sapiens, UniProt Q01543 1-452).
T1 sequence: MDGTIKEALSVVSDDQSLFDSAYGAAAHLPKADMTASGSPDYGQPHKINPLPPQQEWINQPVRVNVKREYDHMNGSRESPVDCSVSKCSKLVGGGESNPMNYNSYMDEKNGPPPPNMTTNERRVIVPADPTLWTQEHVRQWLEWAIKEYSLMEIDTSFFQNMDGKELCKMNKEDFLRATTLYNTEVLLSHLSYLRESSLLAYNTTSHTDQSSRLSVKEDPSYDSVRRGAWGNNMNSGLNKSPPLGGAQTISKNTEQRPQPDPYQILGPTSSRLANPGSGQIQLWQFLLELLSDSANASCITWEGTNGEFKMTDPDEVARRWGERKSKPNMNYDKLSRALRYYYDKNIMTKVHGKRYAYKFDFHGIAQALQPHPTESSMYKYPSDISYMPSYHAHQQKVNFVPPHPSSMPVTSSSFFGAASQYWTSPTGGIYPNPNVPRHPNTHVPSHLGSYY
The note with it: protein: recombinant; tags: N-terminal GST; dsDNA, one strand shown. In outline:
(§1)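 Human transcription factors were made in yeast as GST fusions, captured on glutathione beads and barcoded with DNA. With a tag-only sample included, the pool was incubated with 200 nmole of a random double-stranded 16-mer DNA library in Tris/NaCl/DTT/glycerol buffer at room temperature for 30 min, then crosslinked with 0.1% formaldehyde after washing, ligated by proximity, amplified and sequenced. For binding signal, each hexamer's read frequency for a factor is divided by its frequency for the tag-only sample.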

Experiment [2] concerns the target T2, ELK1 (Homo sapiens, UniProt P19419 1-428).
T2 sequence: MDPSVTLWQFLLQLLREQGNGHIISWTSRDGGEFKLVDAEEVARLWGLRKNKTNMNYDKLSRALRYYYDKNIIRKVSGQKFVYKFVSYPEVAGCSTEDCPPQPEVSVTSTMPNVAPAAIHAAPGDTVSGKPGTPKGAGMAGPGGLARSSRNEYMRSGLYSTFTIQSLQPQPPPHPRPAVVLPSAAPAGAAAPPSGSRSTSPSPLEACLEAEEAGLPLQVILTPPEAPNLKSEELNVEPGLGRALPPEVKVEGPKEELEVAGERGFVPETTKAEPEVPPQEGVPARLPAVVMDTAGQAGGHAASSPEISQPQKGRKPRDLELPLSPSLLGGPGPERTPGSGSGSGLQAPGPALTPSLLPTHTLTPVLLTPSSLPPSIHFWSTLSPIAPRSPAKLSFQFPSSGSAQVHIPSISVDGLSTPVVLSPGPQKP
The following applies: protein: recombinant; tags: N-terminal GST; dsDNA, one strand shown. The essentials:
as §1

In experiment [3] the target is T3, GABPA (Homo sapiens, UniProt Q06546 1-454).
T3 sequence: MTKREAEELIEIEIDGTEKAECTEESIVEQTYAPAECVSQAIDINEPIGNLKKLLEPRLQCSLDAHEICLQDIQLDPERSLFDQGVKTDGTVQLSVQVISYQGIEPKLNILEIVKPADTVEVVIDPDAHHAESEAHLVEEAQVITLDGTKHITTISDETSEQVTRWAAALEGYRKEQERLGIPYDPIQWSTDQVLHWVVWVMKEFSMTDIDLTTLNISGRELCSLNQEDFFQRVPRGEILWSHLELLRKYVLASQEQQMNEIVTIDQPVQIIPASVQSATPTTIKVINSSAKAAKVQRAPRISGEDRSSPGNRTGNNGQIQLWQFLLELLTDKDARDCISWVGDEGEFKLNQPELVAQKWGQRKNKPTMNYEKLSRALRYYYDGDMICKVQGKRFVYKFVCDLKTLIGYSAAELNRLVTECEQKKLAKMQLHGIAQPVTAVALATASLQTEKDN
The following applies: protein: recombinant; tags: N-terminal GST; dsDNA, one strand shown. The essentials: as §1

Experiment [4] addresses T4, ERG (Homo sapiens, UniProt P11308 1-479).
T4 sequence: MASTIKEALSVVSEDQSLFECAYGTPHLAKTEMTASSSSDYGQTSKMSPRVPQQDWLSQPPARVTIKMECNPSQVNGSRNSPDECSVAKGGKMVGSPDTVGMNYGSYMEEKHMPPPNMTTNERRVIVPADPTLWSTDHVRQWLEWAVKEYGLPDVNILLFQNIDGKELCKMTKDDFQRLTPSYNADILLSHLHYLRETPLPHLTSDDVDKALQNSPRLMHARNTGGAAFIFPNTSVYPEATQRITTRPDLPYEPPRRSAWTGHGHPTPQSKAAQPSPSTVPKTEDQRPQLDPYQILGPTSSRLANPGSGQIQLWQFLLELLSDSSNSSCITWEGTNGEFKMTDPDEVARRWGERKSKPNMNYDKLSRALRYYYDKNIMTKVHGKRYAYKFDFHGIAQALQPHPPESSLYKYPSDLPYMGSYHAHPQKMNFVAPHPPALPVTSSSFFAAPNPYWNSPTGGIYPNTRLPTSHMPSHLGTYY
The following applies: protein: recombinant; tags: N-terminal GST; dsDNA, one strand shown. The essentials:
as §1

Experiment [5] deals with ELF1 (Homo sapiens, UniProt P32519 1-619). The following applies: protein: recombinant; tags: N-terminal GST; dsDNA, one strand shown. The essentials: as §1
ELF1, sequence (P32519 whole entry): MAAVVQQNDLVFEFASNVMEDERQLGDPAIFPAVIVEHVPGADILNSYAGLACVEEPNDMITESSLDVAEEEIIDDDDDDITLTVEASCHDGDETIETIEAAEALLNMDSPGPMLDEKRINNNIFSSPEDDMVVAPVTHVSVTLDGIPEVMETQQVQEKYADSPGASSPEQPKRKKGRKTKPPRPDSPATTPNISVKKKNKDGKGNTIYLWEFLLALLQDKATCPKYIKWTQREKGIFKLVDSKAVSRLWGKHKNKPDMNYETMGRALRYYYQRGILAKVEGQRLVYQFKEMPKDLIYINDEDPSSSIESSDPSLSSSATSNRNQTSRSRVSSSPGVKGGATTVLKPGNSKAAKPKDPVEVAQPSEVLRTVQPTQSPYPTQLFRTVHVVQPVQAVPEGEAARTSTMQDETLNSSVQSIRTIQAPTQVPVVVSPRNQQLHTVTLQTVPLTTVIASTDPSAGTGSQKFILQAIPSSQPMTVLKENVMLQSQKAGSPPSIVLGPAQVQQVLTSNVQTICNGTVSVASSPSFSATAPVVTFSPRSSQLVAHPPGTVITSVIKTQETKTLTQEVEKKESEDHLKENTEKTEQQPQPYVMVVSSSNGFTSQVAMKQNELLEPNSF
For experiment [6], the target named is T5, EHF (Homo sapiens, UniProt Q9NZC4 1-300).
T5 sequence: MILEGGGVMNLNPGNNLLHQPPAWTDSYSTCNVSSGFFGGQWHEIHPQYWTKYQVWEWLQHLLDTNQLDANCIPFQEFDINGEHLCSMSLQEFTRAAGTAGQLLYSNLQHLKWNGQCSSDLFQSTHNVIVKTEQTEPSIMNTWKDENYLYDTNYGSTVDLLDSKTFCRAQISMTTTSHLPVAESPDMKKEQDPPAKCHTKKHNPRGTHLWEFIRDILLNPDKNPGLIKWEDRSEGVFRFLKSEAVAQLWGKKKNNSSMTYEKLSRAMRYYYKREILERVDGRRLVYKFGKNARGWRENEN
The note with it: protein: recombinant; tags: N-terminal GST; dsDNA, one strand shown. The essentials:
as §1

For experiment [7], the target named is SPI1 (Homo sapiens, UniProt P17947 1-270). The note with it: protein: recombinant; tags: N-terminal GST; dsDNA, one strand shown. In outline: as §1
Experiment [8] addresses SPIB (Homo sapiens, UniProt Q01892 1-262). The note with it: protein: recombinant; tags: N-terminal GST; dsDNA, one strand shown. In outline: as §1
The target of experiment [9] is T6, ELK3 (Homo sapiens, UniProt P41970 1-407).
T6 sequence: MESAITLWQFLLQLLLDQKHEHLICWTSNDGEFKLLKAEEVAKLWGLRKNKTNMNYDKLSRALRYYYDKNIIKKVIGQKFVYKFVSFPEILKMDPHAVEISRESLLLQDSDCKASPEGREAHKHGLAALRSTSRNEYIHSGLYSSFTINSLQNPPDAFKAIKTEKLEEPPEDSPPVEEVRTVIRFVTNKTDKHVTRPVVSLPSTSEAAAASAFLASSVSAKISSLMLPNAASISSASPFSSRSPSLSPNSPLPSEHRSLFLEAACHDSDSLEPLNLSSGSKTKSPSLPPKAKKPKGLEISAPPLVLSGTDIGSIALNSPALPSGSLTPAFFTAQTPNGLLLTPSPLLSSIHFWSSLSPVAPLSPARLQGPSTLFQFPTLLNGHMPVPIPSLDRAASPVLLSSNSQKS
The following applies: protein: recombinant; tags: N-terminal GST; dsDNA, one strand shown. The essentials:
as §1

In experiment [10] the target is T7, FEV (Homo sapiens, UniProt Q99581 1-238).
T7 sequence: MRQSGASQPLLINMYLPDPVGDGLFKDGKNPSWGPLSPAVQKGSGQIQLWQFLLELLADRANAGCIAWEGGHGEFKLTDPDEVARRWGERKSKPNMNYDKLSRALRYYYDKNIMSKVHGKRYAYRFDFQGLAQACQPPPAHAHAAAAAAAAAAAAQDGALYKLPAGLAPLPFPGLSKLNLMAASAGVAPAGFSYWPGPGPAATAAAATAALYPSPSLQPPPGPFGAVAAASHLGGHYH
The note with it: protein: recombinant; tags: N-terminal GST; dsDNA, one strand shown. The essentials:
as §1

Experiment [11] concerns the target ETV5 (Homo sapiens, UniProt P41161 1-510). The following applies: protein: recombinant; tags: N-terminal GST; dsDNA, one strand shown. The essentials: as §1
Experiment [12] concerns the target HSF1 (Homo sapiens, UniProt Q00613 1-529). The following applies: protein: recombinant; tags: N-terminal GST; chain copies: 3; dsDNA, one strand shown. The essentials: as §1
The target of experiment [13] is T8, SPIC (Homo sapiens, UniProt Q8N5J4 1-248).
T8 sequence: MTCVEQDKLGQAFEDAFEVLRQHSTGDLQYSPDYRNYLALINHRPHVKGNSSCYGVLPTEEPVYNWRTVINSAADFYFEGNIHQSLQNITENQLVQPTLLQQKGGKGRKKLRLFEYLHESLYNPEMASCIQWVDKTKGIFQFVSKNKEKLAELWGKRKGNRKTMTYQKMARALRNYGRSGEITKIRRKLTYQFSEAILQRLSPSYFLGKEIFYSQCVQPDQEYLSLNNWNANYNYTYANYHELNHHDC
The note with it: protein: recombinant; tags: N-terminal GST; dsDNA, one strand shown. In outline: as §1

Experiment [14] concerns the target ELF4 (Homo sapiens, UniProt Q99607 1-663). The note with it: protein: recombinant; tags: N-terminal GST; dsDNA, one strand shown. In outline: as §1
The target of experiment [15] is T9, ELK4 (Homo sapiens, UniProt P28324-2 1-405).
T9 sequence: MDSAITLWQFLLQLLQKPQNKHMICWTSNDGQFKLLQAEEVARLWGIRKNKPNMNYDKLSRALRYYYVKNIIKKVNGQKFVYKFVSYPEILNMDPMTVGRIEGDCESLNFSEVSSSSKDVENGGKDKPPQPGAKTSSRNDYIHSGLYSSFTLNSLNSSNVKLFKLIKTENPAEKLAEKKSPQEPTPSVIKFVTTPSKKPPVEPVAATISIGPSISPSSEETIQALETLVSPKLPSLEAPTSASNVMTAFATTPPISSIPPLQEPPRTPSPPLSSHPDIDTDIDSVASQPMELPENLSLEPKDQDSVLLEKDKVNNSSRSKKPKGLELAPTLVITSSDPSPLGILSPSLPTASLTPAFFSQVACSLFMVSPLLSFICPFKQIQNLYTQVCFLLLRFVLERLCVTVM
The note with it: protein: recombinant; tags: N-terminal GST; dsDNA, one strand shown. The essentials:
as §1

Experiment [16] deals with T10, ETV2 (Homo sapiens, UniProt O00321 1-342).
T10 sequence: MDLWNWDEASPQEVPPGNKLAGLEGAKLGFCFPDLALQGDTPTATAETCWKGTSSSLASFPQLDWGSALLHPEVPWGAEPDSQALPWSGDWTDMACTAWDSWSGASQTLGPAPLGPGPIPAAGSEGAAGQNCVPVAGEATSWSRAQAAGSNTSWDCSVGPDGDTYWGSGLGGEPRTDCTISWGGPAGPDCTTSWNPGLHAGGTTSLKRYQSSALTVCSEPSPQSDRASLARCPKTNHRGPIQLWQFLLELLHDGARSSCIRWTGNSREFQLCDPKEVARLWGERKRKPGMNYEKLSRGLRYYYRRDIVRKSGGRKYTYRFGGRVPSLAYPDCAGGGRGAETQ
The following applies: protein: recombinant; tags: N-terminal GST; dsDNA, one strand shown. In outline: as §1

Experiment [17] deals with T11, ELF3 (Homo sapiens, UniProt P78545 1-371).
T11 sequence: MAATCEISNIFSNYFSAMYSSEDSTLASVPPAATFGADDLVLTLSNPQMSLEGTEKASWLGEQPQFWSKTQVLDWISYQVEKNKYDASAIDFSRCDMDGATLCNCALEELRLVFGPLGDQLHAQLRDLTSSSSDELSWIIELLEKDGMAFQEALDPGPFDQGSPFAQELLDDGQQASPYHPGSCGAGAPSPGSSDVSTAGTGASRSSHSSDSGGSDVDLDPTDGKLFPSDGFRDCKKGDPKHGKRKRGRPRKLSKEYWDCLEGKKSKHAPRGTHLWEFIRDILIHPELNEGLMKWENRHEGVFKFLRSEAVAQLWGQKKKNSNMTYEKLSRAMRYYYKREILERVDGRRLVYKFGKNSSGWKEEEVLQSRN
The following applies: protein: recombinant; tags: N-terminal GST; dsDNA, one strand shown. The essentials: as §1

Experiment [18] deals with ETV1 (Homo sapiens, UniProt P50549 1-477). The following applies: protein: recombinant; tags: N-terminal GST; dsDNA, one strand shown. The essentials:
as §1

ELF4, sequence (Q99607 whole entry): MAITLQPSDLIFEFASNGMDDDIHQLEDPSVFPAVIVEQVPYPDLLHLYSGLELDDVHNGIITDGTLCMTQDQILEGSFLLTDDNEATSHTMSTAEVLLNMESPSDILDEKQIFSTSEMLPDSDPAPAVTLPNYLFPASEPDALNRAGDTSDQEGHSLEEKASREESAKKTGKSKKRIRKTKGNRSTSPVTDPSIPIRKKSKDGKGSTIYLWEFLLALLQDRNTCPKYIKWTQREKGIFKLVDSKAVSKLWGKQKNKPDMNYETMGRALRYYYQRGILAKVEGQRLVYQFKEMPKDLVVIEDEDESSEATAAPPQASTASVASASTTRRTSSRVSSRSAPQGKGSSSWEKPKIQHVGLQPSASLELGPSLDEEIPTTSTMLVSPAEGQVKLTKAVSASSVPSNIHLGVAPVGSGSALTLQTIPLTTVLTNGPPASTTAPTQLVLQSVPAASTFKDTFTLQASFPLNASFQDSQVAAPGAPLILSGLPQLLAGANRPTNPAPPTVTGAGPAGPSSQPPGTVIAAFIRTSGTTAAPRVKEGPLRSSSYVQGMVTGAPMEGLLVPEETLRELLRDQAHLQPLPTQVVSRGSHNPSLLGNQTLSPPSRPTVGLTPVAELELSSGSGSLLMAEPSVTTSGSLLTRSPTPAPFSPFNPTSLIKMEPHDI
ETV1, sequence (P50549 whole entry): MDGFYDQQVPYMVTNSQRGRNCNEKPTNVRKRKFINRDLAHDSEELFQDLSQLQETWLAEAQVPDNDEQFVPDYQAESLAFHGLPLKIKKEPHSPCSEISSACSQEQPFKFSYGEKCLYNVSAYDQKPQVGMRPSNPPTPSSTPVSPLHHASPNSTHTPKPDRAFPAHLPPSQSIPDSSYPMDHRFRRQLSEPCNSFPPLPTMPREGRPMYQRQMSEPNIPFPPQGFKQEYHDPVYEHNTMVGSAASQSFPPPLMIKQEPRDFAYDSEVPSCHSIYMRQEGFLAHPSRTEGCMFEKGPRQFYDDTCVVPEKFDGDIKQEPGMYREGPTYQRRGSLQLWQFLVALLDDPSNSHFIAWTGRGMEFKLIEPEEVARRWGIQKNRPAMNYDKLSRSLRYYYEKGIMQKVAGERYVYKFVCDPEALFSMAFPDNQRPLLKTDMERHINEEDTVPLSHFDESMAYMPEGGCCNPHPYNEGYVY
ETV5, sequence (P41161 whole entry): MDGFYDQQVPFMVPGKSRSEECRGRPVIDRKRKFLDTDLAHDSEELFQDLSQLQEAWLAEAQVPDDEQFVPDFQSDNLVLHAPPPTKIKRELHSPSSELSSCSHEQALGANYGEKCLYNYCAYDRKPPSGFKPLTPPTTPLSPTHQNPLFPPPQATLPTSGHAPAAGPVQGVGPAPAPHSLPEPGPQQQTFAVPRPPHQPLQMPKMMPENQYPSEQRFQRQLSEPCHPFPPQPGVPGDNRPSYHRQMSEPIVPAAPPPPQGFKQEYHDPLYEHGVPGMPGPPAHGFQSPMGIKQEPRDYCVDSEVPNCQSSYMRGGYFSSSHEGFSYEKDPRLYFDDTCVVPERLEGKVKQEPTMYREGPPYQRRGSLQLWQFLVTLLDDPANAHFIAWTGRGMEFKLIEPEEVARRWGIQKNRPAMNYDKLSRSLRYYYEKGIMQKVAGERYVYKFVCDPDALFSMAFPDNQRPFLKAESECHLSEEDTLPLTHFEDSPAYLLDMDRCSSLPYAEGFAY
SPIB, sequence (Q01892 whole entry): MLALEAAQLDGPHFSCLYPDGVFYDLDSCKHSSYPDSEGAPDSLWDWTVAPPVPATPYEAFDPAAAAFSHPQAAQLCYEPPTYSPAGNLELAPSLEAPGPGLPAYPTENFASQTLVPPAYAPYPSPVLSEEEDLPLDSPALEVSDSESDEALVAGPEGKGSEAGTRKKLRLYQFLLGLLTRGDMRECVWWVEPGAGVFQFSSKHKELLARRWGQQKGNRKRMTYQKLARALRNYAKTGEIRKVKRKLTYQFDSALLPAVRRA
HSF1, sequence (Q00613 whole entry): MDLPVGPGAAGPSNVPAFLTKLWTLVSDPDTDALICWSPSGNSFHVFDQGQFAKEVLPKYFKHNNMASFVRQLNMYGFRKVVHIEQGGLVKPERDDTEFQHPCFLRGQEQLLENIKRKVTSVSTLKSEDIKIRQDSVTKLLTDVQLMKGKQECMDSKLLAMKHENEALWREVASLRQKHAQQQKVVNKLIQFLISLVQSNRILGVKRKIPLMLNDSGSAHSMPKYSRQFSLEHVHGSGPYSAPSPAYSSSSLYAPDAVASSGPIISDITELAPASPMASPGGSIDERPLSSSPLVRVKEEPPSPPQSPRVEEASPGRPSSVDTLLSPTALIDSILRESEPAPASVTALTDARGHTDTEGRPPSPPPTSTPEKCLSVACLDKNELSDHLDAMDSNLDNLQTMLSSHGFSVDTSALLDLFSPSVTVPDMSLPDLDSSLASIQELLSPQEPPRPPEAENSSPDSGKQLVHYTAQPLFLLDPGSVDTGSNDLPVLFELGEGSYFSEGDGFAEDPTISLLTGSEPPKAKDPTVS

In the case of GAACCC, the binding signal in experiment [1] was 1.12 fold enrichment (6-mer frequency, TF over GST control); in experiment [2] it was 1.19 fold enrichment (6-mer frequency, TF over GST control); in experiment [3] it was 1.16 fold enrichment (6-mer frequency, TF over GST control); in experiment [4], 1.18 fold enrichment (6-mer frequency, TF over GST control); in experiment [5] it was 1.14 fold enrichment (6-mer frequency, TF over GST control); in [6] it was 1.13 fold enrichment (6-mer frequency, TF over GST control). The binding signal in [7] is 1.16 fold enrichment (6-mer frequency, TF over GST control); in experiment [8], 1.06 fold enrichment (6-mer frequency, TF over GST control); in experiment [9], 1.19 fold enrichment (6-mer frequency, TF over GST control); in experiment [10], 1.17 fold enrichment (6-mer frequency, TF over GST control); in [11] it was 1.2 fold enrichment (6-mer frequency, TF over GST control); in [12] it was 1.03 fold enrichment (6-mer frequency, TF over GST control). The binding signal in experiment [13] was 1.29 fold enrichment (6-mer frequency, TF over GST control); in experiment [14], 1.22 fold enrichment (6-mer frequency, TF over GST control); in [15], 1.2 fold enrichment (6-mer frequency, TF over GST control); in [16], 1 fold enrichment (6-mer frequency, TF over GST control); in [17] it was 1.05 fold enrichment (6-mer frequency, TF over GST control); in [18] it was 1.19 fold enrichment (6-mer frequency, TF over GST control).

The values are drawn from paper PMC7862700, “An all-to-all approach to the identification of sequence-specific readers for epigenetic DNA modifications on cytosine”.
